The text below walks through data of PubChem BioAssay (NCI).

SMILES strings stand for the structures. The panel holds about 83,000 compounds, 20% with a hit somewhere; the sample as a whole holds those more often.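 Cell lines were cultured in 96-well plates, exposed to a single compound concentration, and assessed for percent growth 48 hours later.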 Active and inactive are the calls of the source. Rule for the calls: active = growth percent below 10; inactive = the rest.

For this assay, the system named is HL-60(TB) leukemia. Description: NCI-60 one-dose screen, 48 h (100 = growth as untreated, 0 = no growth, -100 = all killed). The following applies: 10 µM unless noted.
For the compound `O=S1(=O)NCCCN1CCNc1nccc(-c2c(-c3cccc(O)c3)nc3sccn23)n1`, the growth was 73.3% (inactive).
As to `Cc1ccc2c(c1)O/C(=C\c1ccc([N+](=O)[O-])o1)C2=O`, the growth was 17.2% (inactive).
On to `CC(C)C(=O)OCCOc1ccc(C(C)(C)C)cc1`, for which the growth was 107% (inactive).
In the case of `CCCCOc1cc(C(=O)NCCN(CC)CC)c2ccccc2n1` it was 96.7% (inactive).
With `COc1cc(/C=C/C(=O)c2ccc(Cl)cc2)cc(CN2CCCCC2)c1O` the figure was 94.2% (inactive); with `Clc1nc(Cl)c2ncn(-c3ccccc3)c2n1`, 46.1% (inactive).
In the case of `COc1c(C(=O)/C=C/c2ccc(C)o2)c(O)cc2occc12`, the growth was 44.6% (inactive).
With `O=C(Nn1cnc2ccccc21)N1CCCC1` the figure was 87.1% (inactive); with `Oc1c(C(Nc2ccccn2)c2cccc(Oc3ccccc3)c2)ccc2cccnc12` (configuration not stated), -51.9% (active); with `O=C(CCCCCCc1nc2ccc(Br)cc2[nH]1)NO`, 2.12% (active).
In the case of `NC(=NCCCOc1ccc(Cl)cc1)Nc1ccc(Cl)cc1` it was 95.3% (inactive); in that of `C=CC(=O)Nc1cccc(Nc2nc(Nc3ccc(N4CCN(C(C)=O)CC4)cc3OC)ncc2C(F)(F)F)c1`, -25.2% (active).
In the case of `Cn1ccnc1C(=O)/C=C/c1ccc(C(=O)Nc2ccc(F)cc2)cc1` it was -6.9% (active); in that of `COc1ccc(-c2nc(N3CCCC3=O)sc2Br)cc1OC`, 101% (inactive); in that of `c1ccc(-c2cccc(-c3ccccn3)n2)nc1`, -16.9% (active).
Take `Cc1cc(Cl)nc(N(CCCNc2ccnc3cc(Cl)ccc23)Cc2ccccn2)n1`: the growth is 12% (inactive).
With `CC(=O)Nc1c(Cl)cc2c(c1Cl)Cc1cc([N+](=O)[O-])ccc1-2` the figure was 96.3% (inactive); with `CCC(C)C1NC(=O)C(CC(C)C)NC(=O)C(C)NC(=O)C(C(C)C)NC(=O)C(CCCCN)NC(=O)C(CC(C)C)NC(=O)C(C(C)C)NC(=O)[C@H](C)NC(=O)C(C(C)CC)NC(=O)C(CCCN=C(N)N)NC(=O)C(CCCCN)NC(=O)C(CCCN=C(N)N)NC(=O)C(CCCCN)NC(=O)C([C@H](C)CC)NC(=O)C(CCCCN)NC1=O` (some centres not stated), -39.5% (active); with `CCCCNCCCN(CCCC)CCCNCCCC`, 98.5% (inactive).
For the compound `COc1cc2nc(N3CCCC3)nc(Nc3ccccc3)c2cc1OC`, the growth was -53.9% (active).
Turning to `S=c1cnc2ccccc2[nH]1`, the growth was 86.4% (inactive).
With `COc1cccc(CCC(=O)c2cc3c(N)c(C(=O)Nc4cccc(Cl)c4C)sc3nc2C)c1` the figure was 0.884% (active); with `COc1ccc(-n2c(N)c(-c3nc4ccccc4[nH]3)cc(C#N)c2=O)cc1`, 99% (inactive); with `Nc1nnc2cc(Cl)ccc2n1`, 145% (inactive).
With `Cc1cc(Cl)nc(N2CCN(CCNc3ccnc4cc(Cl)ccc34)CC2)n1` the figure was 27.8% (inactive); with `COc1ccc2c(c1)/C(=C/c1sc(=S)n(Cc3ccco3)c1O)C=N2`, 3.03% (active); with `CC1CCC(C)(C)c2ccccc21` (configuration not stated), 109% (inactive).
